Bioassay records: PubChem, several laboratories
Only some compounds are listed: those with a hit (about 3.4% of all), similar ones and a draw of the others.
HIF-2a block – HIF-2a inhibition | 786-0 RCC cells HIF-2a reporter, luciferase luminescence, overnight | inhibition, % at 18.8 µM | 360,000 compounds, 0.72% hits;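 active means inhibition of the luminescence signal of 40% or more relative to plate controls, in a single-dose primary screen at 18.75 µM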
TWEAK-Fn14 inh – inhibitors of TWEAK-Fn14 interaction signaling | TWEAK-stimulated Fn14 reporter cells, luciferase luminescence, 8 h | inhibition, % at 10 µM | 360,000 compounds, 2% hits | AID 1159606; in the data active means inhibition above about 50%
TROY signal inh – blocks TROY-dependent signaling in reporter cells; Q293 LMP1-TROYcd NF-kB luciferase reporter, 4 h; inhibition, % at 10 µM; 360,000 compounds, 0.98% hits; AID 1347056;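 active means compounds whose plate-normalised and pattern-corrected inhibition of the luciferase reporter signal at the single screening dose is 50% or more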
EBV LMP1 NFkB – reduces LMP1-driven NF-kappaB luciferase signal; LMP1-induced NF-kappaB luciferase reporter cells, luminescence; inhibition, % at 12.5 µM; 350,000 compounds, 0.69% hits; AID 504558; in the data active means inhibition above about 41%;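 further: 0% = neutral control wells and 100% = reference inhibitor control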
Shn3 3UTR inh – inhibitors of Schnurri-3 3'UTR reporter in osteoblasts; Clone20 osteoblast Shn3 3'UTR firefly luciferase, 24 h; inhibition, % at 12.5 µM; 360,000 compounds, 0.52% hits;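 active means mean inhibition of at least 75% with every replicate also reaching 75%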;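 further: 0% = median of neutral control wells and 100% = pilot-screen positive control compound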
TRPM1 prom inh – reduces MITF-dependent TRPM1 promoter luciferase signal; SK-MEL-5 TRPM1 promoter luciferase, 24 h; inhibition, % at 12.5 µM; 330,000 compounds, 0.83% hits;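 active means mean inhibition across replicates of 60% or more, whatever share of single replicates reaches that level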
* = called active by the depositor; · = not tested or not shown; ! = not active in a repeat.

SMILES	HIF-2a block	TWEAK-Fn14 inh	TROY signal inh	EBV LMP1 NFkB	Shn3 3UTR inh	TRPM1 prom inh
COc1ccccc1C1c2[nH]c3ccccc3c2CCN1Cc1ccc(NC(C)=O)s1 (centres undefined)	6	-11	13	-11	12	19
Cc1ccc(-c2csc(NC(=O)CSc3nc4ccccc4[nH]3)n2)cc1	-154	72*	57*	15	11	-7
Cc1ccc(NS(=O)(=O)c2ccc3c(c2)CC(=O)N3)cc1F	8	10	12	-7	-12	1
O=C1/C(=C/c2ccc(O)c([N+](=O)[O-])c2)SC(=S)N1Cc1ccccc1	-36	60*	34	-1	18	5
CC(=O)c1c(C)[nH]c(C(=O)COc2cc(C)ccc2C(C)C)c1C	9	64*	48	31	83	42
Cc1cc(C)c(C)c(S(=O)(=O)N2CCN(c3ncnc4ccccc34)CC2)c1C	10	93*	58*	23	86*	45
COc1ccc(/C=N/Nc2ncccc2[N+](=O)[O-])c(OC)c1	-166	72*	52*	-9	-19	-58
Cc1ccc(C)c(Cn2nnc3c(=O)[nH]c(C(=O)NCc4ccco4)nc32)c1	9	26	7	6	-28	4
COCCC(=O)N1CCC(n2nccc2NC(=O)CCc2ccccc2)CC1	2	6	4	2	14	-3
O=C(C=C1SCCS1)/C=C/c1ccco1	-177	-7	-18	86*	-11	-10
Nc1ccc(C(=O)Nc2cccc3ncccc23)cc1	10	6	-8	1	0	3
CC(=O)c1cccc(NC(=O)COC(=O)c2ccccc2C)c1	-243	-18	-66	-29	-123	-92
Cc1cc(C)n2nc(CC(=O)NC3CCCCCC3)nc2n1	2	5	6	64*	0	6
Cc1cc(Cl)n2c(nc3ccccc32)c1C#N	-24	6	-4	0	80	81*
COc1ccc(NC(=S)Nc2ccc3nc(C)c(C)nc3c2)cc1	-68	34	-29	6	-7	-16
CC(C)Cn1c(C(C)C)nc([N+](=O)[O-])c1S(=O)(=O)c1ccc(F)cc1	37	50*	12	-18	19	49
Cc1ccc(N(Cc2cc3ccccc3[nH]c2=O)C(=O)c2ccco2)c(C)c1	12	0	24	40*	10	3
COc1ccc(Cl)cc1Nc1nc(N)c2ccccc2n1	-133	-12	-74	-14	-41	-8
CCc1nnc(NC(=O)c2ccc(OCc3c(C)noc3C)c(OC)c2)s1	-2	3	0	-6	-5	10
CC(C)C1=CC(=Nc2ccc(S(N)(=O)=O)cc2)C=C(C(C)C)C1=O	22	5	-8	5	-5	11
CC(C)(C)OC(=O)N(Cc1ccccc1)Cc1ccccc1OCc1ccc(NC(=O)C2CCC2)cc1	-21	-19	3	-1	15	-12
CCNC(=O)C1(C)CCN(C(=O)c2cccc(OC(C)=O)c2C)C1 (centres undefined)	8	11	-4	·	2	·
COc1cc(/C=C2/C(=O)CNC2=O)ccc1O	19	9	6	8	7	1
COc1cc(Nc2cccc[n+]2C)cc(OC)c1OC	11	12	17	0	8	-9
Cc1cc(C(=O)COc2cccnc2[N+](=O)[O-])c(C)n1Cc1ccco1	13	14	1	21	23	-10
SMILES	HIF-2a block	TWEAK-Fn14 inh	TROY signal inh	EBV LMP1 NFkB	Shn3 3UTR inh	TRPM1 prom inh
O=C(C1COc2ccccc2O1)N1CCN(Cc2ccc(Br)cc2F)CC1 (centres undefined)	14	64*	15	3	2	11
Cc1ccc(-c2noc(CCC(=O)NCC3CCCO3)n2)cc1 (centres undefined)	-9	15	-26	7	-16	8
Cc1cc(C(=O)Nc2ccc(N3CCCCC3)cc2)no1	-98	73*	26	29	-4	-6
CC1(C)CC(=O)C2=C(C1)NC1=C(C(=O)c3ccccc31)C2c1cccnc1 (centres undefined)	18	3	15	3	-2	4
COC(=O)c1ccccc1NC(=O)c1ccc(-c2ccc(Br)cc2)o1	-169	77*	81*	-28	-4	-9
COc1ccc(N2Cc3ccccc3C2=O)cc1	-141	38	7	81*	-7	-9
